Laboratory results reported in PubChem BioAssay (NCI).
This is part of a sample that, as a whole, favours compounds with a hit. Of some 83,000 tested, about 20% had one in any assay.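 How to read the values: 0–100, growth inhibition (40 = 60% inhibited); 0, no net growth; -100 to 0, cell death (-40 = 40% of starting cells died; -100 = all dead).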 Calls of active or inactive are those of the source.

The molecules below were run on UACC-62 melanoma (assay: NCI-60 one-dose screen, 48 h (100 = growth as untreated, 0 = no growth, -100 = all killed)). Details: 10 µM unless noted.
Protocol: Growth inhibition of the UACC-62 human tumor cell line is measured as a screen for anti-cancer activity. Cells are grown in 96 well plates and exposed to the test compound for 48 hours. Compounds are tested at a single concentration, which is 10^-5 M for most compounds. The reported endpoint is percent growth (GI% or GIPRCNT), where numbers from 0 - 100% represent growth inhibition, and numbers from -100% - 0 represent cell death. For example, a value of 40 represents 60% growth inhibition. A value of 0 means no net growth occurred over the course of the experiment. A value of -40 indicates 40% of cells at the beginning of the experiment died by the end of the experiment. A value of -100 means all cells are dead at the end of the experiment.
NCI-60 Human Tumor Cell Lines Screen was performed using the standard one-dose NCI protocol, which is described in more detail at https://dtp.cancer.gov/discovery_development/nci-60/default.htm.
Compounds with GIPRCNT values below 10 were considered active. Activity score was based on GIPRCNT using the following formula: […]
Score is 0 for GIPRCNT values of 100 or above, 50 for GIPRCNT values of 0, and 100 for GIPRCNT values of -100.

Row | SMILES | growth
1 | CCCCCc1c(C)[nH]c(/C=C2\N=C(c3ccc[nH]3)C=C2CC)c1C | -97.4% (active)
2 | COc1cc(NC(C)CCCN)c2ncccc2c1Sc1ccc(Cl)cc1 (stereo not given) | 81.2% (inactive)
3 | CCN(CC)Cc1cc(Nc2nc(NC3CCC(N(C)C)CC3)c3ccccc3n2)ccc1OC (stereo not given) | 98.4% (inactive)
4 | Fc1[nH]nc2ccc([C@@H]3Nc4ccc5[nH]ncc5c4[C@H]4C5CCC(C5)[C@@H]34)cc12 (stereo not given in full) | 27.5% (inactive)
5 | COc1ccc2[nH]cc(/C=C3\C(=O)Nc4ccccc43)c2c1 | 26% (inactive)
6 | Cc1ccc2cc3c(NC(=O)c4cccnc4)nn(C)c3nc2c1 | 88.7% (inactive)
7 | COc1ccc2[nH]cc(C(c3ccc(Cl)cc3)N3CCCC3)c2c1 (stereo not given) | 92.5% (inactive)
8 | CCCCNCC(O)c1cc(-c2ccc(C(F)(F)F)cc2)nc(-c2ccc(C(F)(F)F)cc2)c1 (stereo not given) | -83.4% (active)
9 | CCCCN(CCCC)CCC(O)c1cc2ccc(C(F)(F)F)cc2c2cc(C(F)(F)F)ccc12 (stereo not given) | 40.8% (inactive)
10 | O=C(C(=O)c1cccnc1)c1cccnc1 | 102% (inactive)
11 | N=c1n(Cc2ccccc2)c(N)cc(=O)n1Cc1ccccc1 | 33.8% (inactive)
12 | Clc1ncnc2scc(C3COc4ccccc4O3)c12 (stereo not given) | 98.2% (inactive)
13 | O=C(c1ccccc1)N(CCCCl)C(=O)N(CCCCl)C(=O)c1ccccc1 | 65.2% (inactive)
14 | COc1ccc(C2CC(c3cccc(Nc4ccnc5cc(Cl)ccc45)c3)=NN2c2ccc(Cl)cc2)cc1 (stereo not given) | 9.78% (active)
15 | O=NN(CC(=O)NNc1ccccc1)CC(=O)NNc1ccccc1 | 3.99% (active)
16 | CC(=O)c1c(O)c(C)c(O)c2c1OC1=CC(=O)/C(=C(/C)N)C(=O)C12C (stereo not given) | 77.8% (inactive)
17 | c1ccc2c(Cc3csc4ccccc34)csc2c1 | 86.4% (inactive)
18 | COc1ccc2nc(C)cc(Nc3ccccc3O)c2c1 | 56.5% (inactive)
19 | COC(=O)C1(C)COP(=O)(NC23CC4CC(CC(C4)C2)C3)OC1 (stereo not given) | 109% (inactive)
20 | O=C(Nc1cnc(C(F)(F)F)cn1)c1cc(Cl)ccc1O | -5.58% (active)

Row | SMILES | growth
21 | COC(=O)C(CCC(=O)CCl)N1C(=O)c2ccccc2C1=O (stereo not given) | 64.8% (inactive)
22 | C#CC[C@@H]1C[C@]2(C)[C@H]3CC[C@@H]4[C@H]5C(C(=C)C)CC[C@]5(C(=O)NCCCCN)CC[C@@]4(C)[C@]3(C)CC[C@H]2C(C)(C)[C@H]1OC(C)=O (stereo not given in full) | -36.1% (active)
23 | COc1ccc2c(c1)N(CCO)C1=C(C(=O)OC1)C2c1cccc(Br)c1 (stereo not given) | 25% (inactive)
24 | CC(C)=CCC[C@H](C)c1ccc(C)c2c1OCN(CCO)C2 | 96.1% (inactive)
25 | O=[N+]([O-])c1cccc(N=C(Nc2cccc([N+](=O)[O-])c2)c2ccccc2)c1 | 70% (inactive)
26 | Cc1ccccc1CNc1ncnc2[nH]ncc12 | 97.8% (inactive)
27 | O=C(Nc1ccc2[nH]c3ccccc3c2c1)c1ccccc1Cl | 56.4% (inactive)
28 | COc1ccc(/C=C(/C(=O)N2CCN(c3ccccc3)CC2)c2cc(OC)c(OC)c(OC)c2)cc1N | 27.9% (inactive)
29 | O=C(C=P(c1ccccc1)(c1ccccc1)c1ccccc1)CCl | -78.3% (active)
30 | Cc1nn(-c2ccc(Cl)cc2)c(=O)n1CCN1CCOCC1 | 82.8% (inactive)
31 | COc1cc2c(cc1C)NC(=O)/C2=C\c1c[nH]c2ccccc12 | 77.9% (inactive)
32 | N#Cc1c(N)c(C(=O)c2ccc3c(c2)OCCO3)n2c1CCCC2 | 38% (inactive)
33 | Cc1ccccc1N1C(c2ccccc2)=NNC12C=CC(=O)c1c(O)cccc12 (stereo not given) | 12% (inactive)
34 | c1ccc2c(c1)cnc1ccccc12 | 98.9% (inactive)
35 | CC1=NOCC(=O)N1 | 102% (inactive)
36 | COc1cc(C2CC(c3ccc(Nc4ccnc5cc(Cl)ccc45)cc3)=NN2c2ccccc2)cc(OC)c1OC (stereo not given) | 49.9% (inactive)
37 | Cc1cc(O)c(C2=NN(c3ccc(S(N)(=O)=O)cc3)C(c3ccc(Cl)cc3)C2)c(C)c1Cl (stereo not given) | 53% (inactive)
38 | CC(=O)[C@H]1CC[C@H]2[C@@H]3CC[C@H]4CC=CC[C@]4(C)[C@H]3CC[C@]12C | 79.9% (inactive)
39 | O=C(CCc1nc2sc3c(c2c(=O)[nH]1)CCC3)NCc1cn(-c2ccccc2)nc1-c1ccccc1 | 88.6% (inactive)
40 | COS(=O)(=O)CCN(CCOS(C)(=O)=O)S(C)(=O)=O | 102% (inactive)
